Experimental data published in the supplement of paper PMC11732987, “Enantioselective OTUD7B fragment discovery through chemoproteomics screening and high-throughput optimisation” (Communications Chemistry, 2025).

Legend:
Assay in all cases: log2 ratio of Biotin-Ahx-Ub-VS probe labelling (fragment/DMSO); higher = less target engagement (more negative = stronger competition), active = hit call of the paper (q ≤ 0.05, log2 ratio ≤ -1)
Details in all cases: compound concentration: 200 uM; treatment time: 3 h
USP34 = USP34 (UniProt Q70CQ2)
Method in brief: (§1)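 Using Biotin-Ahx-Ub-VS at 0.5 µM final for 1 h, DUBs were labelled in HEK293T lysate (495 µg per sample) that had first been treated in triplicate with fragment at 200 µM or vehicle for 3 h. NeutrAvidin enrichment, LysC and trypsin digestion and diaPASEF LC-MS/MS followed. Spectronaut label-free quantities were global-median-normalised. Values are average log2 fragment/vehicle ratios by unpaired t-test, using proteins with ≥2 unique peptides.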

USP36 = biological target: T1, USP36 (UniProt Q9P275)
T1 sequence (whole entry): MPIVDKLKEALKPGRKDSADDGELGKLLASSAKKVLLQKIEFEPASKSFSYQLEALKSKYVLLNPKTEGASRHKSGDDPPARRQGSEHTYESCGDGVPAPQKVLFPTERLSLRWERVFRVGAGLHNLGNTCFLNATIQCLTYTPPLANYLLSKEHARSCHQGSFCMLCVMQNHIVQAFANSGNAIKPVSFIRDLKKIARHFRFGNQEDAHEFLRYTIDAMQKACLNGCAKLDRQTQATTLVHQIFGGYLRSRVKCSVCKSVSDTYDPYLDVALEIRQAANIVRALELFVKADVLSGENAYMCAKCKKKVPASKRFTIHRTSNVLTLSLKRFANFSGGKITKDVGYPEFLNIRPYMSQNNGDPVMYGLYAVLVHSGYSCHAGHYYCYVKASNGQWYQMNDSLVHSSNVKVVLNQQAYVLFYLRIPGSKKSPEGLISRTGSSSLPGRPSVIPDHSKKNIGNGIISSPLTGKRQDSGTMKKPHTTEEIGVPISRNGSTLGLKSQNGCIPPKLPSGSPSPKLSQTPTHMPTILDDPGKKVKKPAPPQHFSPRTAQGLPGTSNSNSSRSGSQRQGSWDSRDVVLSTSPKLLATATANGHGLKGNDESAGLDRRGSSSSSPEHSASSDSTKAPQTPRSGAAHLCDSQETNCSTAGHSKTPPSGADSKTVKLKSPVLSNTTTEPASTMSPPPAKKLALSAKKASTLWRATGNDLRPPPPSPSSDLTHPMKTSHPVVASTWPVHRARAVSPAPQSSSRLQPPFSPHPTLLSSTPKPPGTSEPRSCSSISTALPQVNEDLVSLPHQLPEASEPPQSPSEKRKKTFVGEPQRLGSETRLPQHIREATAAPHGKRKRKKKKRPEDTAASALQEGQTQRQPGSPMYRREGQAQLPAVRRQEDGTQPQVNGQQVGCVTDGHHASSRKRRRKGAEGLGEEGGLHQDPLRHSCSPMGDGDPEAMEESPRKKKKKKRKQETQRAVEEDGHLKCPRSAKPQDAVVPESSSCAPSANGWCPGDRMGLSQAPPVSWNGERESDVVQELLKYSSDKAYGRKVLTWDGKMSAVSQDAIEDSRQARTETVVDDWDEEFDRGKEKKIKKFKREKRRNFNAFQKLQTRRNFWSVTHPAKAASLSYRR
Method in brief: as §1

USP38 = biological target: T2, USP38 (UniProt Q8NB14)
T2 sequence (whole entry): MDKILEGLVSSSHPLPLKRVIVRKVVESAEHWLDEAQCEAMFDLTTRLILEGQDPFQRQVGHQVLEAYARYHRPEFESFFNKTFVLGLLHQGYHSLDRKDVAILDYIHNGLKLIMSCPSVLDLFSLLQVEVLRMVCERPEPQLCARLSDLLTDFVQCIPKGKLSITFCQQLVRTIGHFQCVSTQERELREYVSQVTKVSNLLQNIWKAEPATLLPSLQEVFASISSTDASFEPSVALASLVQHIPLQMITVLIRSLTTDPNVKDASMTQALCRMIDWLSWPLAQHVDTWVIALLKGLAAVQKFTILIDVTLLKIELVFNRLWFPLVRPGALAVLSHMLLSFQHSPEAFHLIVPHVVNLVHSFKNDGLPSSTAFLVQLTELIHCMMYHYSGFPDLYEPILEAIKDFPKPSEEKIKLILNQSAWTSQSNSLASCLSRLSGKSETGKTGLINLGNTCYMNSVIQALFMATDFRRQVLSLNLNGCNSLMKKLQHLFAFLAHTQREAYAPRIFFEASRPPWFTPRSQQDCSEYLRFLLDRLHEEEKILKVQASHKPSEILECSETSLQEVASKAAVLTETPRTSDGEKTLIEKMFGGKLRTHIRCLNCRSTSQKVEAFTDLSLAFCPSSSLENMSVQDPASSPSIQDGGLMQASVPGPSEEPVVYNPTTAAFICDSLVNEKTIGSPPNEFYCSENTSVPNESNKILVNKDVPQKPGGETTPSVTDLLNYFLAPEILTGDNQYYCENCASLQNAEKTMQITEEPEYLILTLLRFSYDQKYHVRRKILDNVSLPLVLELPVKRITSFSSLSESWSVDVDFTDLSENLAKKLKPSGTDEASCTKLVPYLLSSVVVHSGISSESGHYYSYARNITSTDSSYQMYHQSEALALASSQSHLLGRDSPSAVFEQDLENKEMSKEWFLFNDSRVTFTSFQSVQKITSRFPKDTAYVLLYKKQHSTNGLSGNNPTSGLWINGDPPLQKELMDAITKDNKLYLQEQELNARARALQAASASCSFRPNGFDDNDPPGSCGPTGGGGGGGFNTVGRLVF
Method in brief: as §1

USP39 = biological target: T3, USP39 (UniProt Q53GS9)
T3 sequence (whole entry): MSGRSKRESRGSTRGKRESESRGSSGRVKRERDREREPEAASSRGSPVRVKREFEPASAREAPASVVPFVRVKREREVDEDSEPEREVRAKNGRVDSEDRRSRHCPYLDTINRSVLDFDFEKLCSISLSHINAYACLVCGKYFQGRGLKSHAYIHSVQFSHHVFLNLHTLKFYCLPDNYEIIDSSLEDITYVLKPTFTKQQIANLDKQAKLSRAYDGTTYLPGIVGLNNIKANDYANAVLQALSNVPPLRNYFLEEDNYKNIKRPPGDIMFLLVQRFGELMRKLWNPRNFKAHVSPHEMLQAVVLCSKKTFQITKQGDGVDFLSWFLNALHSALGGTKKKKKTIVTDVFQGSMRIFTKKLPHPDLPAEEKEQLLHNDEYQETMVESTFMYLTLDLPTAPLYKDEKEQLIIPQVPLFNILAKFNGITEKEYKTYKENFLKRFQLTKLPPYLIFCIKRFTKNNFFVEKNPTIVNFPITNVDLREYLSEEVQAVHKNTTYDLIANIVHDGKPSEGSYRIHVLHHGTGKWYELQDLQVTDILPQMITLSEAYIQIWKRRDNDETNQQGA
Method in brief: as §1

USP4 = biological target: T4, USP4 (UniProt Q13107)
T4 sequence (whole entry): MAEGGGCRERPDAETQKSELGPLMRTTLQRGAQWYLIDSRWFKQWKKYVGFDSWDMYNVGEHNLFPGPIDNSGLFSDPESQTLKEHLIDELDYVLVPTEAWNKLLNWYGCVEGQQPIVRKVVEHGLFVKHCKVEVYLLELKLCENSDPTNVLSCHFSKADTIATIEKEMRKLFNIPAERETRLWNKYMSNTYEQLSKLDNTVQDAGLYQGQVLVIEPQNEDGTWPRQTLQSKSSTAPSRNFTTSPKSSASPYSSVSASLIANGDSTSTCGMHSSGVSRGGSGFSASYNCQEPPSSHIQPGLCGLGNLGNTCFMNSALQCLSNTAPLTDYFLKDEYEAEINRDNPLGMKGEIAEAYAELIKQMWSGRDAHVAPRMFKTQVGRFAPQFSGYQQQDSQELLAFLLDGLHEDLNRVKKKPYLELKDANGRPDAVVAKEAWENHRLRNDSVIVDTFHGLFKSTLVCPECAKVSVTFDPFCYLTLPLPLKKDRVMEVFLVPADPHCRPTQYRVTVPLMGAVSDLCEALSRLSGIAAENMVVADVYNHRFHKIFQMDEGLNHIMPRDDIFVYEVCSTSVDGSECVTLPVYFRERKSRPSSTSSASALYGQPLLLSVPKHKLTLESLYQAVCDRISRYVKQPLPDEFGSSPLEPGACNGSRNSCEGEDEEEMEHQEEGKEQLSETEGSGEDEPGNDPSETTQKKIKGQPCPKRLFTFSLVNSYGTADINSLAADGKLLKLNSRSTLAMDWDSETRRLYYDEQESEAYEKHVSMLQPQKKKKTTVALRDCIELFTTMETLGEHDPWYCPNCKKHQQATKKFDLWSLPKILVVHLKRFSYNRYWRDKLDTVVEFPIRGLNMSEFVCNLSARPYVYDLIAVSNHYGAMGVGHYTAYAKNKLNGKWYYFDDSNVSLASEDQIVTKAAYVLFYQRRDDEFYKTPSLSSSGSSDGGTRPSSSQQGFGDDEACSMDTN
Method in brief: as §1

Measured: log2 ratio of Biotin-Ahx-Ub-VS probe labelling

Sequence of USP34 (Q70CQ2 whole entry, the tested form may be a part): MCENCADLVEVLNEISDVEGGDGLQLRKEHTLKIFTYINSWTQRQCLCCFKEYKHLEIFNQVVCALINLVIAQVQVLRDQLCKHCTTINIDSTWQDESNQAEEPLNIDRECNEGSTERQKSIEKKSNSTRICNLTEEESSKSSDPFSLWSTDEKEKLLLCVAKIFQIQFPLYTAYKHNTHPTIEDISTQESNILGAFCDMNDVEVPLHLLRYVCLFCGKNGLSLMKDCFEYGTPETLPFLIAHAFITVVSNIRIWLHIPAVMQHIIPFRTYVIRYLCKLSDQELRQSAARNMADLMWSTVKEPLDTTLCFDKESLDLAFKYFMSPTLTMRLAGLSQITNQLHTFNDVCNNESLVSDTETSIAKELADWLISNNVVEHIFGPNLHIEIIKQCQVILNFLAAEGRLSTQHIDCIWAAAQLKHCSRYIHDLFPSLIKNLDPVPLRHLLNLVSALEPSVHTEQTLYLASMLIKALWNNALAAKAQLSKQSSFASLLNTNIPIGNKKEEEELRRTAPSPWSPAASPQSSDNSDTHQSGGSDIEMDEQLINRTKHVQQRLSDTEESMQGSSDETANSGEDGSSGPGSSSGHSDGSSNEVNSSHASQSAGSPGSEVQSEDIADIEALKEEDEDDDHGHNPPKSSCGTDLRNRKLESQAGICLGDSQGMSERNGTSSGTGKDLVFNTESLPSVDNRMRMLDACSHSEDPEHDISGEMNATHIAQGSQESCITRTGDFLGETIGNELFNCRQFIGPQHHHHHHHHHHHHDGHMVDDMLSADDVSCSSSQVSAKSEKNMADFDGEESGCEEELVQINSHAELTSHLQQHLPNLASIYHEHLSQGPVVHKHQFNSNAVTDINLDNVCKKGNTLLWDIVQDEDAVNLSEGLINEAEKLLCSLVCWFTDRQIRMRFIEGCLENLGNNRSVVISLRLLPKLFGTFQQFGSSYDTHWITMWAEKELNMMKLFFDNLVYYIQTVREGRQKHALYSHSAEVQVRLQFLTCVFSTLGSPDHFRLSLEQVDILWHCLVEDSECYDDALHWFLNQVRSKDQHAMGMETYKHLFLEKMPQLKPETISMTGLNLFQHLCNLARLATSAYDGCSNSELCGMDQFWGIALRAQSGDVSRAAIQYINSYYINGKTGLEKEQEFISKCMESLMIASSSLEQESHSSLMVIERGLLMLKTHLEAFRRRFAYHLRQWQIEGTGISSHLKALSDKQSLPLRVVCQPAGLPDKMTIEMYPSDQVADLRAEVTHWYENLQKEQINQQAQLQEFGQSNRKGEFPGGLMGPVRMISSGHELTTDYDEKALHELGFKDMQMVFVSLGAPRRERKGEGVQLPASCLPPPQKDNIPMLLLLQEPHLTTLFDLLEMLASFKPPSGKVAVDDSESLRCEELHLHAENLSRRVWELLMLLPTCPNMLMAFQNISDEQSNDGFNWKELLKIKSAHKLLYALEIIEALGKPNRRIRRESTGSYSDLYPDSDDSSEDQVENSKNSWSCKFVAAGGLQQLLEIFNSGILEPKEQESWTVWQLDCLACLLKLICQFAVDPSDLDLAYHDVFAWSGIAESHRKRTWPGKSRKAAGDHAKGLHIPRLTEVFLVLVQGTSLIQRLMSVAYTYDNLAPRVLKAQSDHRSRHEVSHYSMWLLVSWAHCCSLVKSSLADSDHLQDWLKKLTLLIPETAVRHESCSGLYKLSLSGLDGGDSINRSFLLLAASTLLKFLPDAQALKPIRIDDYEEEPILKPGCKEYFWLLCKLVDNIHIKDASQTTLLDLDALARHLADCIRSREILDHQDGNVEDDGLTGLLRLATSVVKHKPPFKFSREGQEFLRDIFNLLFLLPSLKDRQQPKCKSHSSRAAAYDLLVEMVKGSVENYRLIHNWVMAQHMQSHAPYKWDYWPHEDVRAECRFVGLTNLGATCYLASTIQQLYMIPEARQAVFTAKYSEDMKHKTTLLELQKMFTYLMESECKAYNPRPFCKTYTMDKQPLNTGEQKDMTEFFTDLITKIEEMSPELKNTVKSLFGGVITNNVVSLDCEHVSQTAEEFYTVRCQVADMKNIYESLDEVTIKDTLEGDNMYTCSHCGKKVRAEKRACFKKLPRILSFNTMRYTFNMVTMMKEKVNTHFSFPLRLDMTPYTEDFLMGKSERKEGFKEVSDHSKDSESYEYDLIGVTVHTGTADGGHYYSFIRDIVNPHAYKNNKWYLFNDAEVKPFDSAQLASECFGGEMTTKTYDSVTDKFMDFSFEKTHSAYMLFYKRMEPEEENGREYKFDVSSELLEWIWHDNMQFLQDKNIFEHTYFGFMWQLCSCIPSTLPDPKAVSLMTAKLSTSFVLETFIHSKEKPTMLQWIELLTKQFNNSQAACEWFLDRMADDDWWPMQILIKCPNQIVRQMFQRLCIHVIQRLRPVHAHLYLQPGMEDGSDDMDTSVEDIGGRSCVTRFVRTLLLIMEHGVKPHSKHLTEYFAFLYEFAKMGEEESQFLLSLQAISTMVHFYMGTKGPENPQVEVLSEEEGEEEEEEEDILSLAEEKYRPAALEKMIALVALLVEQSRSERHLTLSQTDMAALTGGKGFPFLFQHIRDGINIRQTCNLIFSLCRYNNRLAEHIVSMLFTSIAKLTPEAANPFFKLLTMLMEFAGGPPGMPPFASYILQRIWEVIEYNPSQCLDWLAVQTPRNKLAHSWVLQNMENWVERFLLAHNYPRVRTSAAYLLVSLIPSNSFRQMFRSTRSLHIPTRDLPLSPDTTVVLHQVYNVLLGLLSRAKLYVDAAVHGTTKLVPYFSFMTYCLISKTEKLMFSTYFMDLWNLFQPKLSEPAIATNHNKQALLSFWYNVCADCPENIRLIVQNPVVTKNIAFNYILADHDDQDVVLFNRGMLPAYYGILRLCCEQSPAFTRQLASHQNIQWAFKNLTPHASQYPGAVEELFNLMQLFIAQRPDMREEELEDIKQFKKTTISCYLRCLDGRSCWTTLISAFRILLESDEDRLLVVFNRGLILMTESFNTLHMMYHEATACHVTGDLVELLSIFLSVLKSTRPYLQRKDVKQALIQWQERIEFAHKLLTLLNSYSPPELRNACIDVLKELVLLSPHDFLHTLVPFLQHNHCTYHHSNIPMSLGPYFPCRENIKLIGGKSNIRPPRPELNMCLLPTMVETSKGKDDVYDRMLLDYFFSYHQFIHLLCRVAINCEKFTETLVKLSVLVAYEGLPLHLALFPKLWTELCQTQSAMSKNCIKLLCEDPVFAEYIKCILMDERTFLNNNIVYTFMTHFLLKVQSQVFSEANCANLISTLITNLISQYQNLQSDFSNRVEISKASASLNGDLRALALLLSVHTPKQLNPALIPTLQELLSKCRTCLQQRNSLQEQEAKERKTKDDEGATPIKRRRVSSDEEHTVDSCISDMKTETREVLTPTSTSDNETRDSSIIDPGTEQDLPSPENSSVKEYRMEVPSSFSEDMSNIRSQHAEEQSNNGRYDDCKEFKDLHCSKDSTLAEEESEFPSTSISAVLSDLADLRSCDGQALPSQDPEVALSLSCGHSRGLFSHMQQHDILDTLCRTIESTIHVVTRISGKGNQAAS

O=C(CCl)N1c2ccccc2NC(=O)C12CCCC2
inactive: USP34 -0.193 | USP36 0.111 | USP38 0.18 | USP39 0.678 | USP4 -0.0657
